# PubChem BioAssay
# Experiment: binders from COS7 lysate, DM2A8 probe, primary screen, torsin A project, cell lysate, small-molecule microarray, fluorescence 635/667 (AID 1065)
# Settings: higher = more signal, COS7 lysate expressing mutant human TOR1A
row,Compound,composite z-score
1,CCOC(=O)NN=C1C[C@@H](O)[C@@H](O)[C@@H]2[C@@H]3C(=O)N([C@@H](C)c4ccccc4)C(=O)[C@@H]3CC[C@@H]12,2.08
2,COC(=O)[C@@H]1CC[C@H](C)[C@@H](c2ccc(C)cc2)N1C(=O)c1ccc(C=NO[C@@H](C)c2cn([C@H](CO)Cc3ccccc3)nn2)cc1,-0.0378
3,O=C1CCCC=C1C(O)CCOC(c1ccccc1)(c1ccccc1)c1ccccc1 (stereo not given),0.422
4,COC(=O)CC=C[C@@H](C)[C@@H]1C=C[C@H](O)[C@@H](CO)O1,0.124
5,C[C@@H](ON=C1[C@H]2CCn3c(=O)n(-c4ccccc4)c(=O)n3[C@H]2[C@H](O)[C@@H]2O[C@H]12)c1cn([C@@H]2COC[C@H]2O)nn1,0.653
6,CO[C@@H]1COC(=O)[C@H](CCSC)NC(=O)CC=C[C@@H](C)COC(=O)CCC[C@H]1C,2.94
7,COc1cccc([C@@H]2Oc3ccc(OC)cc3C(=O)[C@H]2O)c1,0.0796
8,C=CC1=C[C@H](O)[C@@H]2O[C@@H]2C12OCCCO2,0.2
9,CCOC(=O)NN=C1C[C@@H](O)[C@@H](O)[C@@H]2[C@@H]3C(=O)N(Cc4ccccc4)C(=O)[C@@H]3CC[C@H]12,0.695
10,COC(=O)[C@@H]1CC[C@H](C)[C@@H](c2ccc(C)cc2)N1C(=O)c1ccc(C=NO[C@H](C)c2cn([C@H](CO)Cc3ccccc3)nn2)cc1,0.522
11,COc1cc(O)c(C(=O)C=Cc2ccc3c(c2)OCO3)c(OC)c1,0.0414
12,CCOC(=O)[C@H](CC(C)C)NC(=O)CCC1CC(OC(=O)NCc2cccc3ccccc23)CC2(CCCC(COC(=O)NCC3CCCCC3)O2)O1 (stereo not given in full),0.194
13,Cc1cc2c(c(=O)o1)[C@@H](O)[C@H]1O[C@H]1C2=O,0.23
14,Cc1ccc(S(=O)(=O)NC(CCc2ccccc2)CC(=O)C(C)(C)C)cc1 (stereo not given),0.339
15,C[C@@H](c1ccccc1)N1C(=O)[C@H]2[C@H]3[C@H](O)[C@H](O)CC(=NO[C@@H]4O[C@H](CO)[C@@H](O)[C@H](O)[C@H]4O)[C@@H]3CC[C@H]2C1=O,0.764
16,CCN1C(=O)[C@@H]2[C@H]3C(=CC[C@@H]2C1=O)C1(OCCCO1)[C@H]1O[C@H]1[C@H]3O,0.771
17,CCOC(=O)[C@H](CC(C)C)NC(=O)CCC1CC(OC(=O)NCc2cccc3ccccc23)CC2(CCCC(COC(=O)NCCCN3CCCC3=O)O2)O1 (stereo not given in full),0.129
18,CC(=O)OC[C@H]1OC(ON=CC[C@@H]2C=C[C@H](OC(C)=O)[C@@H](COC(C)=O)O2)[C@H](OC(C)=O)[C@@H](OC(C)=O)[C@@H]1OC(C)=O (stereo not given in full),0.585
19,COc1ccc(O[C@@H]2[C@H](O)CO[C@@H]2C=Cc2ccccc2)cc1,0.232
20,O=C1[C@H]2[C@H]3[C@H](O)[C@H](O)CC(=NOC[C@@H](O)COCc4ccco4)[C@H]3CC[C@H]2C(=O)N1C[C@@H]1CCCO1,1.03
21,CC(C)=CCCC(C)=CCON=C1C[C@@H](O)[C@@H](O)[C@@H]2[C@@H]3C(=O)N(C(C)(C)C)C(=O)[C@@H]3CC[C@@H]12,0.113
22,C#CCCCON=C1C[C@@H](O)[C@@H](O)[C@@H]2[C@@H]3C(=O)N(CCC(=O)OCC)C(=O)[C@@H]3CC[C@H]12,0.294
23,C[C@H]1CC[C@H]2C(=O)O[C@H](COc3ccc(C(C)(C)C)cc3)CN2[C@@H]1c1ccc(Br)cc1,0.169
24,CC(C)=CCCC(C)=CCON=C1C[C@@H](O)[C@@H](O)[C@@H]2[C@@H]3C(=O)N(c4cccc(Oc5ccccc5)c4)C(=O)[C@@H]3CC[C@@H]12,-0.314
25,COc1ccc(O[C@H]2C=C[C@@H](c3ccccc3)O[C@@H]2COC(=O)CCC(C)=NOC(C)CN2CCCc3nc(C)c(C)cc32)cc1 (stereo not given in full),-0.395
26,COC(=O)[C@H](C)NC(=O)CCC1CC(OC(=O)NCc2cccc3ccccc23)CC2(CCCC(COC(=O)NCC(c3ccccc3)c3ccccc3)O2)O1 (stereo not given in full),0.233
27,C=COC[C@@H]1CN2[C@@H](CC[C@@H](C)[C@@H]2c2ccc(Br)cc2)C(=O)O1,0.436
28,CCOC(=O)[C@H](CC(C)C)NC(=O)CCC1CC(OC(=O)NCc2cccc3ccccc23)CC2(CCCC(COC(=O)NCCC(C)C)O2)O1 (stereo not given in full),0.141
29,CCOC(=O)[C@H](Cc1ccccc1)NC(=O)CCC1CC(OC(=O)NCCc2ccc(F)cc2)CC2(CCCC(COC(=O)NCCc3ccccc3OC)O2)O1 (stereo not given in full),0.238
30,CO[C@H](C1CCCCC1)[C@H](C)C=CCC(=O)OCCCc1ccccc1,0.216
